MLL AF4-AF9 inh: blocks AF4 peptide binding to human AF9; inhibition, % at 10 µM; AlphaScreen, biotin-AF4 peptide binding to FLAG-AF9; P42568; actives 0.47% (n = 350,000);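 active means every replicate reaching a set inhibition limit, whatever the replicate mean, cut at about 25% in these data; inconclusive means mean inhibition reaches that limit but some replicates miss it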;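 further: 0% = plate neutral control median and 100% = total signal loss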
ERAP1 HTS inh: blocks human ERAP1 aminopeptidase activity; Q9NZ08; recombinant ERAP1, Leu-AMC fluorescence, 60 min; inhibition, % at 10.7 µM; actives 0.15% (n = 340,000); AID 652197;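 active means mean replicate inhibition of at least 30%, or all replicates individually reaching that 30% level; inactive means mean below 30% and not every replicate reaching it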;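 further: 0% = neutral control wells and 100% = L-leucinethiol positive control wells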
DENV2 CPE rescue: DENV2-induced cell death inhibition | DENV2-infected cells, cytopathic effect rescue, plate reader | CPE inhibition, % at 9.99 µM | actives 1.7% (n = 350,000); in the data active means CPE inhibition above about 20%, passing the limit was not always enough; inconclusive means no clear call, values can overlap the other calls; tested in BHK-21 cells;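 further: 0% = median of neutral control wells and 100% = median of positive control wells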
RAD52 anneal inh: blocks human RAD52 DNA annealing; P43351; recombinant RAD52 DNA annealing, FRET fluorescence; inhibition, % at 18.7 µM; actives 0.46% (n = 360,000); AID 651710;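 active means every replicate showing at least 50% inhibition; inconclusive means mean inhibition at least 50% but not in every replicate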
Target sequence (P43351 whole entry, looked up): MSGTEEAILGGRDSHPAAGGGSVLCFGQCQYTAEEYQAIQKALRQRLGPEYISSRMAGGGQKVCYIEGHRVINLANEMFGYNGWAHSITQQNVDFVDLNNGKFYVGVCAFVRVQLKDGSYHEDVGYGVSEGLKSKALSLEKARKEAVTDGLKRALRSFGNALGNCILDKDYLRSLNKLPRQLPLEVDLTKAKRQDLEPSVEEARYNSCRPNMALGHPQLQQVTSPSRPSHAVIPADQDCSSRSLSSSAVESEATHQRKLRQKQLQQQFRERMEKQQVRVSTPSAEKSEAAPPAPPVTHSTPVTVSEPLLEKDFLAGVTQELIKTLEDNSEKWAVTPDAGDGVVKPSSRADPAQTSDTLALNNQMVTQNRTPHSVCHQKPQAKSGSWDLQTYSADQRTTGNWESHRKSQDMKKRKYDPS
FGF22 binding: FGF22 (human) thermal shift binding. Q9HCT0. recombinant FGF22 thermal shift, SYPRO orange fluorescence; percent of sucrose octasulfate shift, DMSO zero. activity (Tm shift, normalised), % at 9.99 µM. actives 1.5% (n = 340,000). AID 651658;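 active means mean Tm shift, scaled 0 neutral to 100 positive control, at about 1.3% or above, every replicate too, limit read from the data; inconclusive means no clear call, values can overlap the other calls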
Target sequence (Q9HCT0 whole entry, looked up): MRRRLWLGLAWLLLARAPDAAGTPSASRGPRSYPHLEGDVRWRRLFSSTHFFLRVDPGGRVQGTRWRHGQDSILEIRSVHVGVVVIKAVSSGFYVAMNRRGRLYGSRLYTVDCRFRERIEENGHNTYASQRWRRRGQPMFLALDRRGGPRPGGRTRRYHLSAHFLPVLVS
Active calls of the source: *; ? = inconclusive; / = not tested or not shown; + = active, no number. Compounds with a hit are over-represented: about 4% of the library has one in this group of screens.

SMILES	MLL AF4-AF9 inh	ERAP1 HTS inh	DENV2 CPE rescue	RAD52 anneal inh	FGF22 binding
Cc1ccccc1C(=O)NCCN1CCOCC1	-1	-1	-1	-9	44*
COc1ccc(CC(N)c2csc(NC(=O)Nc3ccccc3Oc3ccccc3)n2)cc1 (stereo not drawn)	5	10	-8	77*	0
CCOC(=O)C1(Cc2ccccc2)CCN(Cc2cn(CC(=O)OC)c3ccccc23)CC1	1	-1	4	-14	0
CCN1C[C@@H]2[C@@H]3C(=O)N(Cc4ccccc4)C(=O)[C@@H]3[C@](Cc3ccccc3)(C1=O)N2C(=O)c1ccc(Br)cc1	6	-4	68*	-37	0
O=C(C[C@H]1CC[C@@H]2[C@H](COC[C@H](O)CN2S(=O)(=O)c2cccc(Cl)c2)O1)N1CCOCC1	-3	0	21*	5	0
COc1ccc2c3c([nH]c2c1)[C@@H](CO)N(C(=O)c1ccc(F)cc1)CC31CN(C(=O)CC2CC2)C1	1	2	5	-6	0
CCCSc1nnc(CSc2ncccn2)n1C	-2	4	-1	-4	0
CO[C@@H]1CN(C)C(=O)c2cc(NC(=O)c3ccc(Oc4ccccc4)cc3)ccc2OC[C@@H](C)NC[C@H]1C	9	6	9	40	0
O=C(c1ccc2c(c1)OCO2)N1CC[C@@H]2[C@H]1c1cc(-c3ccc(F)cc3)ccc1N[C@@H]2CO	-1	0	16	-121	0
CCN(Cc1nc2ccccc2n1C)c1ccccc1	4	1	-6	-9	0
O=C(Nc1cccnc1)c1ccc(-c2cc(Cl)ccc2Cl)o1	-3	-10	5	8	43*
Cc1cc(C)n2c(NC3CCCCC3)c(-c3ccccn3)nc2n1	11	1	29*	-7	1
CO[C@H]1CN(C)C(=O)c2ccc(NC(=O)Nc3ccc(C(F)(F)F)cc3)cc2OC[C@H](C)NC[C@@H]1C	?	2	68*	17	-1
CCOC(=O)C1CCN(c2cc(C)nc3ccc(OC)cc23)CC1	1	-1	2	-1	0
c1ccn(-c2ccc(-c3ccn[nH]3)cc2)c1	8	3	/	-6	0
CN1c2ccc(C3=CCCCC3)cc2[C@H]2[C@H](CCN2C(=O)C2CC2)[C@@H]1CO	69*	1	46*	-64	/
C[C@H]1CN([C@@H](C)CO)C(=O)c2cc(NC(=O)CCCCCC(=O)Nc3ccccc3N)ccc2O[C@H]1CN(C)C(=O)Nc1ccc(F)cc1	-2	-2	35*	6	0
CCC(=O)Nc1ccc2c(c1)OC[C@H](C)N(C(=O)CN(C)C)C[C@H](C)[C@H](OC)CN(C)C2=O	0	3	-12	-5	0
CC(=O)c1cccc(N2C(=O)Nc3ccccc3N2O)c1	-2	0	2	-2	43*
COc1ccc(CNC(=O)C2(C)Cc3ccccc3C(=O)O2)cc1 (stereo not drawn)	-2	-4	-5	6	44*
CCCNC(=O)N(C)C[C@@H]1Oc2ncc(-c3ccc(OC)cc3)cc2C(=O)N([C@H](C)CO)C[C@@H]1C	-1	0	11	3	0
CCN1/C(=C\C(=S)Nc2ccccc2)Sc2ccccc21	10	1	-3	-12	44*
C[C@H](CO)N1C[C@H](C)[C@H](CN(C)Cc2ccc(-c3ccccc3)cc2)Oc2c(NC(=O)c3nc4ccccc4s3)cccc2C1=O	2	2	41*	-23	0
COc1cc(O)c(C(CCN2CCCC2)c2ccc(N(C)C)cc2)c(OC)c1 (stereo not drawn)	39*	/	?	-4	0
CCCCNC(=O)C(COCc1ccccc1)OC(=O)c1ccccc1 (stereo not drawn)	-16	7	0	13	0
SMILES	MLL AF4-AF9 inh	ERAP1 HTS inh	DENV2 CPE rescue	RAD52 anneal inh	FGF22 binding
Cc1ccc(NC(=O)CO/N=C(\N)c2ccccc2)cc1C	7	0	-17	-8	43*
C[C@H]1CCC/C=C/[C@@H]2C[C@H](O)C[C@H]2[C@H](O)[C@H](S(=O)c2ccc(O)cc2)CC(=O)O1 (stereo partly drawn)	8	67*	-32	-2	-1
CCOC(=O)c1oc2cc(O)c(CC)cc2c(=O)c1-c1ccc2c(c1)OCCO2	8	1	8	-12	0
OC(COc1ccc2c(c1)OCO2)CN1CCCCC1 (stereo not drawn)	-1	-4	3	-3	44*
C[C@H](CO)N1C[C@H](C)[C@H](CN(C)Cc2ccc(Oc3ccccc3)cc2)Oc2ccc(N(C)C)cc2C1=O	52*	2	0	11	-1
O=S(=O)(c1ccc(F)cc1)N1CCCCN2[C@@H](CO)[C@@H](c3ccc(-c4ccccc4F)cc3)[C@@H]2C1	0	2	-7	60*	0
COc1ccccc1CNC(=O)C[C@@H]1C[C@H]2c3cc(NS(=O)(=O)c4ccc(F)cc4)ccc3O[C@H]2[C@@H](CO)O1	3	-2	15	13	0
CCN(CC)CCCNC(=S)N1CCN(c2nc3ccccc3n2CC)CC1	2	-3	41*	2	0
C/C=C/c1ccc([C@H]2[C@@H](CO)N3C(=O)CN(C(=O)c4ccc(F)cc4)C[C@@H]23)cc1	1	1	8	2	/
N/C(=N\OC(=O)c1ccc(=O)n(Cc2ccccc2)c1)c1ccccn1	-5	4	-1	-7	43*
COc1ccc(CN2[C@@H](CC(=O)O)c3cc(C(F)(F)F)ccc3S2(=O)=O)cc1	-5	3	-5	-3	0
CO[C@H]1CN(C)C(=O)c2ccc(NC(=O)C3CCCC3)cc2OC[C@H](C)N(CCC(F)(F)F)C[C@H]1C	1	4	0	6	0
CCC1=[N+](C)c2cccc3cccc(c23)N1C	-1	36*	6	12	0
CC(C)NC(=O)N1C[C@@H]2[C@H](c3ccccc31)[C@@H](CO)N2C(=O)c1ccccc1	0	1	29*	-14	0
CCC(=O)N1[C@@H]2c3ccc(-c4cccc(F)c4)c(=O)n3C[C@@H]2[C@@H](CO)[C@@H]1C(=O)OC	2	2	76*	-4	0
COCCN(C[C@H]1[C@H](c2ccccc2)[C@H](CO)N1C(C)=O)C(=O)c1ccncc1	-2	-3	25*	-5	0

Assay outcomes (PubChem BioAssay)
